# Compound activity: PubChem BioAssay, National Center for Advancing Translational Sciences (NCATS)
# Sampled rows, rich in hits. Any-hit rate of the full collection: about 1.2%.
# Anesthetic bind = qHTS Assay for Identification of Novel General Anesthetics; Ferritin light chain (Equus caballus), P02791; apoferritin/1-aminoanthracene competitive binding, fluorescence; Potency, µM (doses to about 77.5 µM), actives largely listed as inhibitors; hit rate 0.074% among 350,000; also: nearly all actives have a fitted effect of over 20% in size
#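 Probe: 1-aminoanthracene (50% saturated, PBS). Protein: horse-spleen apoferritin, 10 uM. Incubation: 10 min, room temperature. Detection: 380 nm excitation, 535 nm emission. Analysis: normalized response, four-parameter Hill.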
# TSHR antag = Antagonists of the Thyroid Stimulating Hormone Receptor: HTS campaign. AID 504810, 2011. TSHR-expressing cells, TSH-stimulated cAMP HTRF, 2 h; active compounds read low. hit rate 0.2% among 330,000. activity change, negative = inhibition, % at 11.5 µM;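 active = activity change below a set negative limit, meaning inhibition stronger than a set level, cut at about -70% in these data; inconclusive = activity change between two set negative limits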
#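 TSHR-expressing cells were treated with compounds, then stimulated with TSH at EC80 (4nM final) for 2 hours at 37 deg C. Cellular cAMP was measured by HTRF competition between lysate cAMP and cAMP-d2 for a cryptate-labelled anti-cAMP antibody.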
# S-ASM inh = Inhibitors of Secretory Acid Sphingomyelinase (S-ASM): qHTS. Sphingomyelin phosphodiesterase (Homo sapiens), P17405. placental ASM, HMU-PC fluorogenic substrate, 60 min. Potency, µM (titrated, usually from 57.5 µM), most hits filed as inhibitors. hit rate 0.006% among 340,000. AID 504937, 2011
# Target sequence (P17405 47-631 limits assumed): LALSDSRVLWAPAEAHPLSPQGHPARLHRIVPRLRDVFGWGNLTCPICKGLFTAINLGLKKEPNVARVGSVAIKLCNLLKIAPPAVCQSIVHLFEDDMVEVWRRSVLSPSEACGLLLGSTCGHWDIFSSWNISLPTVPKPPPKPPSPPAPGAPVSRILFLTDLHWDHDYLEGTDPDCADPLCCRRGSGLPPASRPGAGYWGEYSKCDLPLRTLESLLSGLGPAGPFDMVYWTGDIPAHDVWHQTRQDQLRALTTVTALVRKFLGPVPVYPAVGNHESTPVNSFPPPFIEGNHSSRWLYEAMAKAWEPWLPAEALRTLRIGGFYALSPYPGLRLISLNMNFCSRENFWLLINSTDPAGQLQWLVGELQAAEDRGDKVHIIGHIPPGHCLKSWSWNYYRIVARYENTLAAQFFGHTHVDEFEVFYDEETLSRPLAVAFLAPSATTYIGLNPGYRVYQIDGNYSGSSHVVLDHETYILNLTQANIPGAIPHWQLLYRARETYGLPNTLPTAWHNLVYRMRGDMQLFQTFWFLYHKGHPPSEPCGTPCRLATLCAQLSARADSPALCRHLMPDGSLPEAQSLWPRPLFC
#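 Fluorescence read-out (Ex 386 nm, Em 447 nm) after stopping the reaction at pH 10. Enzyme: ASM from human placenta; substrate HMU-PC0, 9 uM final; 60 min, 37 °C. Compound preincubation 10 min, ambient temperature.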
# PTAP TSG101 blk = qHTS Assay for Iinhibitors of HIV-1 Budding by Blocking the Interaction of PTAP/TSG101; Tumor susceptibility gene 101 protein (Homo sapiens), Q99816; Potency, µM (doses to about 115 µM), usual class: inhibitors; AID 493005, 2010; Fluorescence polarization, FITC-PTAP peptide / Tsg101 binding; 340,000 tested, under 10 active; active = well fitted inhibition curve with a large enough effect in the main read-out, with a control signal flat, not every such curve was filed as active; inconclusive = small, poorly fitted or top-dose-only effect, or effect the other way, or a change in a side signal; inactive = no such curve, though single readings can be large or run the other way
#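 Fluorescence anisotropy tracks displacement of a FITC-tagged PTAP peptide (50 nM) from the Tsg101 binding domain (10 uM), following a 20 min room-temperature incubation at pH 7.5.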
# BRCA1 expr up = qHTS Assay to Identify Small Molecule Activators of BRCA1 Expression | MCF7-BRCA1-FFLuc reporter, luminescence, 48 h; response scale: scaled: vehicle 0%, 10 µM genistein 100% | Potency, µM (top dose mostly 46.1 µM), most hits filed as activators | hit rate 1.1% among 380,000 | AID 624202, 2012; also: nearly all actives have a fitted effect of over 80% in size
#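 MCF7 cells carrying a BRCA1-firefly luciferase reporter (2000 cells/well, phenol-red free MEM) were attached for 2 h at 37 °C, then given compounds for 48 h. Luminescence was read 15 min after luciferase reagent; activity normalized to genistein (10 microM) and DMSO.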
# Hits are given with their value; . = inactive; ? = inconclusive; / = no result given; [ ] = another dose, or the depositor's remark. Unless noted, calls follow the shape of the dose curve; as a rule, active = well fitted curve in the direction sought with a large enough effect; inconclusive = small, poorly fitted or top-dose-only effect, or another doubt; inactive = no such curve, though single readings can be large; an effect the other way counts as inactive or inconclusive.
SMILES,Anesthetic bind,TSHR antag,S-ASM inh,PTAP TSG101 blk,BRCA1 expr up
CN1CCN(/N=C/c2ccc(OCc3ccccc3)cc2)CC1,.,.,.,.,7.94µM
COc1ccc(-c2cc3ncc(C)n3c(Nc3ncccc3C(N)=O)n2)cc1OC,/,.,/,/,/
Cc1ccc2nc(-c3ccc(N4C(=N)SC5CS(=O)(=O)CC54)cc3)sc2c1 (stereo not given),.,.,.,.,8.9µM
C=CCOc1ccc(/C=N/Nc2ccccn2)cc1OC,.,.,.,.,5µM
Cc1ccc(CN(Cc2cc3cc(C)ccc3[nH]c2=O)Cc2nnnn2Cc2ccccc2)cc1,/,/,/,/,.
CCCn1nnc(NC(=O)Cc2ccc(Cl)cc2)n1,.,.,.,.,.
CCN(CC)S(=O)(=O)c1cccc(C(=O)NCCc2ccccc2)c1,/,/,.,.,6.3µM
O=C(CCSc1ccc(Cl)cc1)NC1CCCCC1,.,?,.,.,.
Cc1cccc(CNC(=O)c2ccc3nc(Cc4ccccc4F)oc3c2)n1,.,.,.,.,13µM
CCN1C(C)=C(C(=O)OC)C(c2ccccc2)N2C(=O)[C@@]3(C(=O)OC)O[C@@]12C1C(=O)N(C)C(=O)C13 (stereo not given in full),.[15.3 µM],/,/,/,/
Cc1nc(Nc2ccccc2)sc1C(=O)c1ccccc1,.,.,.,.,10µM
COc1cc(/C=N/Nc2nncc3ccccc23)cc(OC)c1OC,.,.,.,.,7.1µM
COc1ccc(-c2nn(-c3ccccc3)cc2N)cc1,.,.,.,.,3.2µM
CC1(C)OC(C(O)(c2cc(F)c(F)c(F)c2)c2cc(F)c(F)c(F)c2)C(C(O)(c2cc(F)c(F)c(F)c2)c2cc(F)c(F)c(F)c2)O1 (stereo not given),.[15.3 µM],/,/,/,/
Cc1ccc(C(=O)NCCc2ccccc2)cc1S(=O)(=O)N1CCOCC1,/,.,.,.,11µM
COc1ccc(NC(=O)c2ccc(Oc3ncccn3)cc2)cc1,.,.,.,.,8.9µM
CCN(CC)CCCNC(=O)c1ccc2c(=O)n(CCc3ccccc3)c(=O)[nH]c2c1,.,/,/,/,.
COc1ccc(C2=NN(c3ccccc3)C(c3ccc(OC)c(OC)c3)C2)cc1 (stereo not given),.,.,.,.,10µM
N/C(=N\OC(=O)Cc1ccccc1)c1cccnc1,.,.,.,/,.
CN(c1ccccc1)c1nc2ccsc2c(=O)s1,.,.,.,.,10µM
NCCOc1ccc(C23CC4CC(CC(C4)C2)C3)cc1,11µM,.,.,.,.
Cc1cc(C)n(CC(O)COc2ccc(Cl)cc2)n1 (stereo not given),.,.,.,.,.
Cn1c(SCc2ccc(Cl)cc2)nnc1-c1ccc(NC(=O)CCc2ccccc2)cc1,/,/,/,/,.
Cn1c(CO)cnc1SCC(=O)c1ccc(F)cc1,.,.,.,.,10µM
COc1cccc(C(=O)N2CCn3c2nc2ccccc23)c1,.,.,.,.,.
SMILES,Anesthetic bind,TSHR antag,S-ASM inh,PTAP TSG101 blk,BRCA1 expr up
Cc1snc(SCC(=O)c2ccc(F)cc2)c1C#N,?,.,.,.,8.9µM
O=C(Nc1cccc(Cl)c1)N1CCCC1,.,.,.,.,.
COc1ccc(C2=NOC(Cn3nc(C(=O)O)cc3-c3ccccc3)C2)cc1 (stereo not given),.,.,.,.,.
Cc1ccc(C(=O)Nc2ccc(Cl)cc2C(F)(F)F)c(Cl)c1,.,.,.,.,?
COC(=O)c1ccc(NC(=O)CN(c2ccc(OC)cc2)S(C)(=O)=O)cc1,.,.,.,.,11.2µM
COc1ccc(NC(=O)c2sccc2C)cn1,.,.,.,.,7.94µM
CCOCCCNC(=O)c1c(NC(=O)c2nc(SCC)ncc2Cl)sc2c1CCCC2,/,/,/,/,.
Cc1ccc(CNC(=O)COC(=O)c2ccccc2OCC(=O)Nc2ccc(Br)cc2)cc1,/,/,/,/,.
O=C(c1cccs1)n1nc(-c2ccco2)nc1SCc1ccccc1,28µM,.,.,.,?
CC(C)CCNC(=O)c1ccc(NC(=O)C2=CSCCO2)cc1,.,.,.,.,.
COc1ccc2oc(C)c(C(=O)c3ccc([N+](=O)[O-])cc3)c2c1,.,.,.,.,.
CC(C)CCOc1ccc(N)cc1,.,/,/,/,/
CCCCCc1nc(-c2nonc2N)no1,.,.,.,.,.
CN(c1ccc(/C=C/c2ccccc2)cc1)P1(=O)NCCCO1 (stereo not given),/,/,/,/,.
CC1CCN(C(=O)c2ccc3ccccc3c2)CC1,.,.,.,.,2.51µM
CCCN1CNc2c(c(=O)[nH]c(=S)n2CCc2ccsc2)C1,/,/,/,/,.
CC1CCCC(N2CCN(S(=O)(=O)c3ccccc3)CC2)C1 (stereo not given),.,-108.0,.,.,.
O=C1c2ccccc2S(=O)(=O)N1CC1CC(c2ccc(Cl)cc2)=NO1 (stereo not given),.,.,.,.,3.2µM
Cc1ccc2[nH]c(-c3ccc(F)cc3F)cc(=O)c2c1,.,/,/,/,/
COc1ccc(-c2nc3ccc(NC(=O)COC(C)=O)cc3c(=O)n2Cc2ccccc2)cc1COc1ccc(NC(C)=O)cc1,/,/,/,/,.
COc1ccccc1N1CCN(/N=C/C=C\c2ccco2)CC1,?,.,.,.,2.82µM
O=C(NCCCN1CCOCC1)c1sc2ccccc2c1Cl,.,.,.,.,11µM
c1ccn(-c2ccc(-c3ccn[nH]3)cc2)c1,.,.,.,.,5.01µM
CC(C)NC(=O)COC(=O)c1ccccc1OCC(=O)Nc1ccc(Br)cc1,/,/,/,/,.
C(=N\Nc1nncc2ccccc12)/c1ccccc1,.,.,.,.,.
SMILES,Anesthetic bind,TSHR antag,S-ASM inh,PTAP TSG101 blk,BRCA1 expr up
O=C1CC2C(CCC23OCCO3)c2ccc3ccccc3c21 (stereo not given),/,/,.,.,10µM
Cc1cccc(OCC(=O)Nc2nc3ccc([N+](=O)[O-])cc3s2)c1C,.,-76,.,.,.
Cc1cccc(OCCn2c(=O)sc3ccccc32)c1,.,.,.,.,3.5µM
COc1ccc(C2CC(c3ccc(F)cc3)=NN2c2ccccc2)cc1OC (stereo not given),.,.,.,.,.
Nc1nc(SCc2ccccc2)[nH]c(=O)c1-c1ccccc1,.,.,.,.,10µM
CCNC(=S)NNC(=O)c1cc(-c2cccc(C)c2)nc2ccccc12,?,.,.,.,4.47µM
O=C(C[n+]1ccccc1Cl)c1ccc(O)c(O)c1,/,/,/,/,.
COc1ccc(OCCSc2nc(N)cc(N)n2)cc1,.,.,.,.,11µM
COc1ccc(OCc2cc(C(=O)N3CCCCCC3)no2)c(Cl)c1,?,.,.,.,?
CC(C)[C@H](N)C(=O)N[C@@H](CCC(N)=O)C(=O)NCC(=O)N[C@@H](CCC(=O)O)C(=O)N[C@@H](CCC(=O)O)C(=O)N[C@@H](CO)C(=O)N[C@@H](CC(N)=O)C(=O)N[C@@H](CC(=O)O)C(=O)N[C@@H](CCCCN)C(=O)O,.,/,/,/,/
